Measurements reported in PubChem BioAssay (NCI).
Compounds without any hit were thinned out: in the full panel of roughly 83,000, 20% have a hit.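 A percent growth of 40 corresponds to 60% growth inhibition; 0 means no net growth; -100 means all cells died. Active threshold: below 10.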 Unmarked numbers belong to inactive results. The source made the active and inactive calls.

The compounds below were run on SF-539 CNS (assay: NCI-60 one-dose screen, 48 h (100 = growth as untreated, 0 = no growth, -100 = all killed)). Details: 10 µM unless noted.

Question: How did the growth turn out when CCC1S/C(=N\N=C(/C)c2ccco2)N(c2ccccc2)C1=O (centres undefined) was run?
Answer: 107%

Question: With C#C[C@H](O)/C=C/CCCCCCC#C[C@H](O)CC[C@@H](O)C#CCCCCCC/C=C/[C@@H](O)C#C as the compound, how does the growth read?
Answer: 75.9%

Question: How did the growth turn out when O=[N+]([O-])c1cccc2cc(S(=O)(=O)O)ccc12 was run?
Answer: 99.4%

Question: Which growth does the source give for Nc1ccc(S(=O)(=O)Nc2cc(I)cc(I)c2)cc1 here?
Answer: 111%

Question: How did the growth turn out when O=C(Nc1ccc(-n2cc(-c3ccncc3)c(-c3ccc(O)c(Cl)c3)n2)cc1)Nc1cc(C(F)(F)F)cc(C(F)(F)F)c1 was run?
Answer: 62.4%

Question: With O[C@@H]1CCO[C@H](c2ccc3ccccc3c2)C1 as the compound, how does the growth read?
Answer: 98.9%

Question: For COc1cc(Cn2cc3c(c2)-c2onc(CO)c2CC3)cc(OC)c1OC, which growth is on record?
Answer: 96.8%

Question: How did the growth turn out when CN(C)CCS(=O)(=O)Nc1cc(-c2ccc3ncnc(Nc4ccc(F)c(Cl)c4)c3c2)cnc1Cl was run?
Answer: -22.2% (active)

Question: With CCN(CC)c1ccc(C2CC(c3cc(OC)c(OC)c(OC)c3)=NN2)cc1 (centres undefined) as the compound, how does the growth read?
Answer: -43.1% (active)

Question: Which growth does the source give for CCn1cc(C(=O)O)c(=O)c2cc(F)c(N3CCN(CC(=O)Nc4ccc(C(C)=O)cc4)CC3)cc21 here?
Answer: 98%

Question: With CCOc1ccc(-n2c(-c3cc(OC)c(OC)c(OC)c3)nnc2-c2ccc(OC)cc2N)cc1 as the compound, how does the growth read?
Answer: 77.6%

Question: Which growth does the source give for COc1ccc(/C(=C/c2cc(OC)c(OC)c(OC)c2)[N+](=O)[O-])cc1 here?
Answer: -11.3% (active)

Question: Which growth does the source give for O=C(Nc1cccc([N+](=O)[O-])c1)Nc1cccc([N+](=O)[O-])c1 here?
Answer: 74.9%

Question: How did the growth turn out when COc1ccc(-c2nn(-c3ccc(NC(=O)Nc4cc(C(F)(F)F)cc(C(F)(F)F)c4)cc3)cc2-c2ccncc2)cc1Cl was run?
Answer: 24.6%

Question: How did the growth turn out when O=c1c2ccccc2sc2c(NCCCNCCO)nc3ccccc3c12 was run?
Answer: 54.7%

Question: Which growth does the source give for O=C(NNC(=O)c1ccc([N+](=O)[O-])cc1)c1ccc([N+](=O)[O-])cc1 here?
Answer: 91.4%

Question: How did the growth turn out when CCN(CC)C(=O)C1CCN(C(=O)c2ccccc2)CC1 was run?
Answer: 101%

Question: For O=S(=O)(O)c1ccc(F)cc1, which growth is on record?
Answer: 102%

Question: How did the growth turn out when Cc1cc(SCc2ccc(Cl)cc2Cl)nc(SCc2ccc(Cl)cc2Cl)n1 was run?
Answer: 98%

Question: CCOC(=O)c1noc2c1CCc1cn(Cc3cc(OC)cc(OC)c3)cc1-2 was tested. Which growth did it give?
Answer: 98.8%

Question: With CC(C)(C)C(=O)Nc1nc2c(s1)CCc1ccn(S(=O)(=O)c3ccccc3)c1-2 as the compound, how does the growth read?
Answer: 99.4%

Question: CCCCCCCCCCCCCCCCNc1ccccc1 was tested. Which growth did it give?
Answer: 97.1%

Question: Which growth does the source give for Cc1nc(N)nc(SCc2ccccc2)c1Br here?
Answer: 96.4%

Question: For O=S(c1ccccc1)c1ccc2nnnn2n1 (centres undefined), which growth is on record?
Answer: 102%

Question: With O=C1COc2ccccc2C(=O)N1CCCCN1CCCCC1 as the compound, how does the growth read?
Answer: 102%

Question: For O=C(COc1ccc(Cl)cc1Cl)N1N=C(c2ccc(Cl)cc2Cl)CC1(O)c1cc(F)c(Cl)cc1Cl (centres undefined), which growth is on record?
Answer: 112%

Question: With CC(CCC(=O)O)[C@H]1CCC2C3C(=O)C[C@@H]4CC(=O)CC[C@]4(C)C3CC(=O)[C@@]21C (some centres undefined) as the compound, how does the growth read?
Answer: 111%

Question: COc1ccc(-c2nn(-c3ccc(NC(=O)Nc4ccc(Cl)c(C(F)(F)F)c4)cc3)cc2-c2ccncc2)cc1Cl was tested. Which growth did it give?
Answer: -1.2% (active)

Question: For O=C1COc2ccccc2C(=O)N1CCCCNc1ccccc1, which growth is on record?
Answer: 63.2%

Question: Which growth does the source give for O=C1CCC(c2c(O)cc(O)c3c(=O)c(O)c(-c4ccc(O)c(O)c4)oc23)N1 (centres undefined) here?
Answer: 103%

Question: How did the growth turn out when CCCCCCCCCCCCCCCC(=O)NS(=O)(=O)OC[C@H]1O[C@@H](n2cnc3c(N)ncnc32)[C@H](O)[C@@H]1O was run?
Answer: -69.4% (active)

Question: For CN(CCNCc1ccccn1)CCNCc1ccccn1, which growth is on record?
Answer: 3.15% (active)

Question: CCN(CC)CCNCC(O)Cc1ccc(OC)cc1 (centres undefined) was tested. Which growth did it give?
Answer: 106%

Question: How did the growth turn out when CN1CCN(Cn2nc(-c3cc(Cl)cc(Cl)c3Cl)n(/N=C/c3ccc(Cl)cc3)c2=S)CC1 was run?
Answer: 108%

Question: How did the growth turn out when Cn1cnc([N+](=O)[O-])c1N1c2ccncc2Sc2ccncc21 was run?
Answer: 96.3%

Question: With O=C(O)c1cccc2oc(-c3ccccc3O)nc12 as the compound, how does the growth read?
Answer: 50%

Question: Nn1c(CN2CCN(c3cc4c(cc3F)c(=O)c(C(=O)O)cn4C3CC3)CC2)n[nH]c1=S was tested. Which growth did it give?
Answer: 99.3%

Question: How did the growth turn out when Cc1ccc2nc(-c3ccc(-n4on4-c4ccc(/C=C/c5ccc(-n6on6-c6ccc(-c7nc8ccc(C)cc8s7)cc6)cc5S(=O)(=O)O)c(S(=O)(=O)O)c4)cc3)sc2c1 was run?
Answer: 98.7%

Question: For CC(C)(C)NCC(O)COc1c(Br)c(Br)c(Br)c2c1OC(C)(C)C2 (centres undefined), which growth is on record?
Answer: -84.5% (active)
